Laboratory results taken from the OligoGym collection.

What follows are sequences tested against CD1E (assay: pooled miR-30 sensor sort-seq; sequence = guide strand). Details: shRNA.
Note: reference of the scale not given here.

Sequence | sensor-assay potency score (higher = more potent)
AACTACAACCAATATGACCAGG | -0.902
TATTTCCTTAATATCTAGGTAG | -0.111
TAATATCTGGATCTCGAAGGGG | -0.509
TTTTGATCCACGATACTTGTGC | 0.208
TTCCTTAATATCTAGGTAGCGA | -0.491
TCTACAGCCAGCTAATATCTGG | -0.694
AATATCTGGATCTCGAAGGGGT | 0.0216
TATAACTGGAACAGTGACTGTA | 0.739
TAAGTTTTTCAGCTCCTGCTTG | -0.417
TAGACTGCTGTGTTTCACCCGA | -0.381
TTTTTCAGCTCCTGCTTGCTGA | -0.242
TGTTCTTATTTGAACTCTGTTT | -0.835
TTCCACTTCTTCAATACTCTGT | 0.573
TATCTGGATAAAACTATGGAAG | -1.28
TATTTAAGAAGATTTGTGGGGC | 0.193
TAGGTAGCGATTGAGCACTTTA | -0.754
ATATCCACCATGTCTCGTCAGC | -0.905
TTAACCGTGAGTCAACTACAAC | -1.49
TGTCTCGTCAGCATTAGGCAGG | -0.59
ATAACTGGAACAGTGACTGTAA | 0.29
TAGGATTGTAGAGCCTGGGGAG | -0.471
